Bioassay records as filed in PubChem.
OPRM1-OPRD1 ag: agonists of OPRM1-OPRD1 heterodimerization, primary screen, cell-based, luminescence; 340,000 tested, 0.3% active; activation, % at 9.3 µM; cells; Mu-type opioid receptor (Homo sapiens) + Delta-type opioid receptor (Homo sapiens), …; in the data active = activation above about 18%;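 note: 0% = vehicle-treated cells and 100% = reference agonist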
PolyA inh: polyadenylation inhibitors in yeast reporter cells, primary screen, luminescence, S. cerevisiae; activity score, % at 12 µM; S. cerevisiae SKY197-pL101 polyadenylation reporter, beta-gal luminescence; efflux-impaired pdr1/pdr3 knockout yeast; score 100 = 6 SD above DMSO; 300,000 tested, 0.02% active;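 active = lowest replicate activity score at least 50, where 100 means six control SD above control mean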;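 note: yeast exposed to compound for 9 h at 30 °C; higher score means more reporter readthrough which indicates perturbed polyadenylation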
NALP1 inh: NALP1 inflammasome inhibitors in reconstituted yeast, colorimetric, S. cerevisiae, triplicate retest; S. cerevisiae NALP1/ASC/caspase-1 growth, X-gal OD620, 72 h; inhibition, % at 10 µM; 280,000 tested, 0.61% active; in the data active = inhibition mostly above about 24%, no sharp cut-off; inactive = mostly below about 32%
HTR5A inv ag: HTR5A inverse agonists in luminescence cell assay, primary screen, counter-screen for OPRM1-OPRD1 heterodimer inverse agonist project, full-deck HTS | 340,000 tested, 0.083% active | AID 504634, 2011 | 5-hydroxytryptamine receptor 5A (Homo sapiens), P47898 | HTR5A cell line, inverse agonism | inhibition, % at 9.3 µM; in the data active = inhibition mostly above about 23%, no sharp cut-off; inactive = mostly below about 18%;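 note: 0% = cells with DMSO and 100% = no-cell wells with DMSO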
MOR-DOR inv ag: inverse agonists of MOR-DOR heterodimerization, primary screen, cell-based, luminescence | cell-based MOR-DOR heterodimer luminescence, inverse agonism | inhibition, % at 9.3 µM | Mu-type opioid receptor (Homo sapiens) + Delta-type opioid receptor (Homo sapiens), … | 340,000 tested, 0.21% active; in the data active = inhibition above about 22%, passing the limit was not always enough;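 note: 0% = cells with DMSO and 100% = wells without cells with DMSO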
HTR5A ag ctr: HTR5A agonists in luminescence cell assay, primary screen, counter-screen for OPRM1-OPRD1 heterodimer agonist project, full-deck HTS; 5-hydroxytryptamine receptor 5A (Homo sapiens), P47898; cell-based; activation, % at 9.3 µM; 340,000 tested, 0.61% active; AID 504692, 2011; in the data active = activation mostly above about 9.5%, no sharp cut-off; inactive = mostly below about 7.6%;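 note: 0% = cells with vehicle only and 100% = reference agonist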
Numbers without * were called inactive; . = no result shown. The list is not random: actives were taken first. Their share in the collection is about 1.6%.

SMILES	OPRM1-OPRD1 ag	PolyA inh	NALP1 inh	HTR5A inv ag	MOR-DOR inv ag	HTR5A ag ctr
Brc1ccccc1OCCCOc1cccc2cccnc12	1	-14	14	1	-5	0
CCOc1ccc(C(=O)NC(=S)Nc2ccccc2N2CCOCC2)cc1Br	3	-8	26	25	-13	3
CC(=O)Nc1ccc(S(=O)(=O)Nc2ccccc2C(=O)N2CCCC2)cc1	-3	19	15	-3	17	5
CC1(C)Cc2cccc(OCC(=O)Nc3ccc(OCC(N)=O)cc3)c2O1	-2	2	-11	-26	7	10
COc1ccc(N=C2S/C(=C\c3ccc(C)o3)C(=O)N2CC(C)C)cc1	1	10	40*	25	-7	-11
O=C(NNc1ccc([N+](=O)[O-])cc1)C12CC3CC(CC(C3)C1)C2	1	-23	-2	-29	-4	2
CCOc1ccc(NC(=O)c2[nH]c(C)c(C(C)=O)c2C)cc1	-2	-11	-9	3	9	-1
S=C(NCc1ccccc1)NNc1nc2ccccc2[nH]1	5	-24	-6	2	-27	-1
NNC(=S)NCc1ccc2c(c1)OCO2	-1	-5	105*	-15	6	7
COc1ccc(C(=O)Nc2ccc(S(=O)(=O)N(C)c3ccccc3)cc2)cc1	2	-6	.	-12	-10	4
CC(C)C1Oc2ccccc2N(CC(=O)N2CCOCC2)C1=O (stereo unspecified)	-1	7	8	-6	9	0
COc1ccc(S(=O)(=O)N2CCCCCC2)cc1C(=O)N1CCN(c2ccccc2O)CC1	0	3	.	-7	-2	2
COc1ccc(C2SCC(=O)N2c2c(C)n(C)n(-c3ccccc3)c2=O)cc1OC (stereo unspecified)	-1	67*	11	7	6	-1
CCOC(=O)c1c(-c2ccc(C)o2)csc1NC(=O)CN1CCOCC1	-3	-7	-24	-39	18	-3
c1ccc(-c2nc(C3CCCCC3)c3ccccc3n2)cc1	0	-11	.	-2	-3	13*
CCCc1nc2ccc(NC(=O)c3cccs3)cc2c(=O)n1Cc1ccccc1Cl	0	-7	7	13	-2	-3
O=C(NCCS(=O)(=O)N1CCN(c2ccc(F)cc2)CC1)c1ccco1	-2	11	.	0	10	0
COc1ccc2cc(C(=O)N3CCCC(Nc4ccc(F)cc4)C3)n(C)c2c1 (stereo unspecified)	-1	10	35*	-7	6	1
COc1ccc(N(CC(=O)NCC2CCCO2)C(=O)CCC(=O)Nc2cc(C)on2)cc1OC (stereo unspecified)	0	0	-1	9	2	-3
CC(C)(C)c1ccc(/C=C/C(=O)Nc2ccncc2)cc1	10	-5	31	-25	-49	13*
COc1ccc2c(c1OC)C(=O)OC2Nc1nc(-c2ccc(-c3ccccc3)cc2)cs1 (stereo unspecified)	2	-6	58*	-12	-11	4
CSc1ccccc1NC(=O)c1cc(-c2cccnc2)nc2ccc(Br)cc12	0	2	10	-33	-1	13*
Cc1cccc2sc(N(CCN(C)C)C(=O)/C=C/c3cccs3)nc12	0	-7	54*	-30	2	3
CCOC(=O)CC(NC(=O)Cn1nnc(-c2ccccc2Cl)n1)c1ccc(OC)cc1 (stereo unspecified)	-1	-6	8	-11	5	4
O=C(Oc1cccc(C(=S)N2CCOCC2)c1)c1ccc([N+](=O)[O-])cc1[N+](=O)[O-]	10	-34	0	-25	-75	9.4*
